Source: PubChem BioAssay (Tox21)
Results filed as inconclusive are left out. The source made the active and inactive calls. Unless noted, the call rests on the fitted dose curve; in most records, active means well fitted curve in the direction sought with a large enough effect in the repeat runs; inconclusive means weak or mixed curves; inactive means no such curve, though single readings can be large; an effect the other way counts as inactive or inconclusive.

Legend:
[1] = qHTS assay to identify small molecule that activate the aryl hydrocarbon receptor (AhR) signaling pathway - cell viability counter screen (AID 743086);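 further: HepG2 liver cells carrying the AhR DRE luciferase reporter; series mostly up to about 70 µM; nearly all actives have a fitted effect of over 45% in size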
Outline: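 Cytotoxicity counter screen: CellTiter-Fluor signal (30 min, 37 C) in 4000 HepG2 cells/well carrying the DRE-luciferase reporter, following 24 h compound exposure at 37 C.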

[2] = biological target: Peroxisome proliferator-activated receptor gamma (Homo sapiens) (UniProt P37231); test: qHTS assay to identify small molecule agonists of the peroxisome proliferator-activated receptor gamma (PPARg) signaling pathway (AID 743094; active means well fitted activation curve with a large enough effect in the signal ratio in the repeat runs, not every such curve was filed as active; the % refers to the signal ratio)
Sequence of Peroxisome proliferator-activated receptor gamma (Homo sapiens) (P37231 whole entry, looked up): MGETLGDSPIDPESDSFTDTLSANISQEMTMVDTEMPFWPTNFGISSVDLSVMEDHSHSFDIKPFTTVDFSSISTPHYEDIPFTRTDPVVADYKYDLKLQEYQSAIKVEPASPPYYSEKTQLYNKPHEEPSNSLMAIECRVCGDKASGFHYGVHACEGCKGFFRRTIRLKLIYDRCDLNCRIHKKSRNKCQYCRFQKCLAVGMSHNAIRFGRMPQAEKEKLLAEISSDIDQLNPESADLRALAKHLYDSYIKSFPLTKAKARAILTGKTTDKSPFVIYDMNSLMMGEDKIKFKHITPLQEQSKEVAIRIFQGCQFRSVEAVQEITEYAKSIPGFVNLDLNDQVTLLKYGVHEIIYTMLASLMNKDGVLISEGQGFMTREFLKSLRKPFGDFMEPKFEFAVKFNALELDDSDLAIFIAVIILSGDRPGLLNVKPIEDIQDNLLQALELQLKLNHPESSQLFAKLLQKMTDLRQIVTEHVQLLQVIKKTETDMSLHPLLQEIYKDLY
Outline: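 GeneBLAzer PPARg UAS-bla HEK293H cells carrying a stably integrated beta-lactamase reporter were pre-incubated 5 h at 37C, then exposed to compounds in DMSO for 17 h at 37C; LiveBLAzer B/G FRET substrate was added for 1 h at room temperature and fluorescence read.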

[3] = biological target: Peroxisome proliferator-activated receptor gamma (Homo sapiens) (UniProt P37231); test: qHTS assay to identify small molecule antagonists of the peroxisome proliferator-activated receptor gamma (PPARg) signaling pathway (AID 743191; calls by dose curve; further: nearly all actives have a fitted effect of over 30% in size; further: potency means the concentration at half of the fitted maximal effect)
Outline: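 Beta-lactamase reporter under UAS control in HEK293H PPARg-bla cells; compound treatment 17 h at 37C. Read-out: fluorescence intensity after 1 h room-temperature incubation with LiveBLAzer B/G FRET substrate.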

[4] = qHTS assay to identify small molecule antagonists of the peroxisome proliferator-activated receptor gamma (PPARg) signaling pathway - cell viability counter screen (AID 743194); further: nearly all actives have a fitted effect of over 55% in size
Outline: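 Viability was measured as CellTiter-Glo luminescence in GeneBLAzer PPARg UAS-bla HEK293H cells. These cells had been exposed 17 h at 37 C to compounds together with rosiglitazone at 50 nM final, with the beta-lactamase readout taken in the same wells.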

[5] = qHTS assay for small molecule agonists of the antioxidant response element (ARE) signaling pathway (AID 743202; active means well fitted activation curve with a large enough effect in the signal ratio in the repeat runs, not every such curve was filed as active; the % refers to the signal ratio; further: potency means the concentration at half of the fitted maximal effect)
Outline: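 An ARE-responsive beta-lactamase gene stably integrated in HepG2 cells serves as reporter. After 5 h plating and 16 h compound incubation at 37 C, fluorescence of the B/G FRET substrate was measured.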

[6] = qHTS assay for small molecule agonists of the antioxidant response element (ARE) signaling pathway - cell viability counter screen (AID 743203; calls by dose curve; further: nearly all actives have a fitted effect of over 55% in size; further: potency means the concentration at half of the fitted maximal effect)
Outline: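 CellSensor ARE-bla HepG2 cells, 2,000 per well, rested 5 hrs at 37C/5% CO2, then exposed to compound in DMSO for 16 hrs; viability read as CellTiter-Glo luminescence after 30 min at room temperature, in the reporter wells.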

[7] = qHTS assay for small molecule activators of the heat shock response signaling pathway - cell viability counter screen (AID 743209); further: nearly all actives have a fitted effect of over 50% in size
Outline: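 CellSensor HSE-bla HeLa cells, plated overnight at 37 C/5% CO2, were exposed to compounds in DMSO for 5 h at 37 C. Viability was then read in the same wells by CellTiter-Glo luminescence after 30 min at room temperature.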

[8] = qHTS assay for small molecule activators of the heat shock response signaling pathway (AID 743210; active means well fitted activation curve with a large enough effect in the signal ratio in the repeat runs, with a control signal flat, not every such curve was filed as active; the % refers to the signal ratio;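 further: HeLa cells with beta-lactamase reporter driven by heat shock elements; series mostly up to about 63 µM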)
Outline: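 In HSE-bla HeLa cells, 5 h compound incubation (37 C) precedes addition of LiveBLAzer B/G substrate; after 2.5 h at room temperature, fluorescence intensity indicates reporter induction.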

[9] = qHTS assay to identify aromatase inhibitors - cell viability counter screen (AID 743084);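 further: cells stimulated with testosterone during compound exposure; nearly all actives have a fitted effect of over 55% in size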
[10] = biological target: Aryl hydrocarbon receptor (Homo sapiens) (UniProt P35869); test: qHTS assay to identify small molecule that activate the aryl hydrocarbon receptor (AhR) signaling pathway (AID 743085);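 further: HG2L7.5c1 human HepG2 liver cells with stably integrated DRE-driven firefly reporter; series mostly up to about 70 µM; nearly all actives have a fitted effect of over 15% in size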
Sequence of Aryl hydrocarbon receptor (Homo sapiens) (P35869 whole entry, looked up): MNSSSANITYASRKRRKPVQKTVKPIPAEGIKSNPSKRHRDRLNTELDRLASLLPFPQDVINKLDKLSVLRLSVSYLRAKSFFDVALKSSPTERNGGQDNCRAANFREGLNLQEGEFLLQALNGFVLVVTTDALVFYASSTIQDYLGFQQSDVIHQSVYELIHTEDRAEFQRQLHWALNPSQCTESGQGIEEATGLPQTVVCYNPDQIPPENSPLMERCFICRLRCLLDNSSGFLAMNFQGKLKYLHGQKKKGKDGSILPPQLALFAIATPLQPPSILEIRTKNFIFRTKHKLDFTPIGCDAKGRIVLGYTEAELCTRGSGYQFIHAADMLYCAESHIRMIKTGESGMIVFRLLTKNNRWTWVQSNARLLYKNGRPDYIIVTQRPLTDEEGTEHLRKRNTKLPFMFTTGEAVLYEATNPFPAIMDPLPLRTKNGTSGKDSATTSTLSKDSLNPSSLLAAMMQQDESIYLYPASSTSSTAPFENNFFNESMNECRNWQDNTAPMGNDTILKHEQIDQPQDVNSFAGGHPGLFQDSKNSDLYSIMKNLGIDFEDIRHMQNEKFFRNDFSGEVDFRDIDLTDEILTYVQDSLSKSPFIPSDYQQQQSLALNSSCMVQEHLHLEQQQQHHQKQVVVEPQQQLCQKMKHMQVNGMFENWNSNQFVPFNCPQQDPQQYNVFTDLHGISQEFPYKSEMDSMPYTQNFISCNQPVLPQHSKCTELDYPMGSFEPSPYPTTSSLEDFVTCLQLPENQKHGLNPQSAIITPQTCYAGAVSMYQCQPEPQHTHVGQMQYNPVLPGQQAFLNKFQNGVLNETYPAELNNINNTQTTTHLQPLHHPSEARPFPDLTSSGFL
Outline: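 Steps: seed HepG2-AhR-luc cells; allow 5 h at 37C; pin-transfer test compound or vehicle; incubate 24 h at 37C; add viability dye (30 min, 37C) and read fluorescence; add luciferase substrate (30 min, RT) and read luminescence.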

Measured: Potency

CC(C)C(=O)OCC(C)(C)C(O)C(C)C (configuration not stated)
not listed: [8] | [9] | [10]
inactive: all other assays above

CN1CCN(N)CC1
inactive: [3] | [4] | [5] | [6] | [7] | [8]

O=C1CCN(c2ccccc2)N1
inactive: [9] | [4] | [5] | [6] | [7]

N#CSCC(=O)O
inactive: [5] | [6] | [7]

CCOC(=O)c1cc(=O)c2c(OCC(COc3cccc4oc(C(=O)OCC)cc(=O)c34)OC(=O)[C@@H](N)CCCCN)cccc2o1
inactive: [3] | [5] | [7]

CCCOc1ccc2c(c1)CC[C@@H]1[C@@H]2CC[C@]2(C)C(OC)CC[C@@H]12 (some centres not stated)
inactive: [4] | [6] | [7] | [8]

CCOc1ccc(NS(=O)(=O)c2ccc(N)cc2)nn1
inactive: [1] | [4] | [5] | [6] | [8]

CN(C)CC[C@@H](c1ccc(Cl)cc1)c1ccccn1
inactive: [10] | [4] | [5] | [7]

NC(=O)NS(=O)(=O)c1ccc(Cl)cc1
inactive: [3] | [5] | [6] | [7]

O=C(CC(=O)C(F)(F)F)c1ccccc1
inactive: [9] | [4] | [5] | [7]

C/C(=N\O)[C@@H](C)NCC(C)(C)CN[C@H](C)/C(C)=N/O
inactive: [3] | [4] | [5] | [7] | [8]

CC(Oc1c(Cl)cccc1Cl)C1=NCCN1 (configuration not stated)
inactive: [3] | [4] | [6] | [7]

CCCCCCOc1ccc(N)cc1
inactive: [1] | [2] | [3] | [4] | [5] | [8]

CCCC1CCC(=O)O1 (configuration not stated)
not listed: [1] | [8] | [9]
inactive: all other assays above

Cc1nc(N)nc(N)c1-c1ccc(Cl)c(Cl)c1
inactive: [7] | [8]
active: [3] 1.88 µM | [6] 0.668 µM

Cc1cn([C@@H]2O[C@H](CO)[C@@H](O)[C@@H]2F)c(=O)[nH]c1=O
inactive: [4] | [5] | [6] | [7] | [8]

CC[C@H]1CC[C@H](NCc2cc3c(cc2OC)[C@H]2C[C@H]2C(=O)N3C)[C@H](c2ccccc2)N1
inactive: [10] | [3] | [4] | [7]

CCCCCCn1c(=O)c2c(ncn2C)n(C)c1=O
inactive: [4] | [5] | [7]

CCC(=O)c1ccc2c(c1)N(CCCN(C)C)c1ccccc1S2
inactive: [10] | [4] | [8]

Cc1c[nH]c(=S)[nH]c1=O
not listed: [8] | [9]
inactive: all other assays above

CCCC(CCC)(C(=O)OCC)C(=O)OCC
inactive: [4] | [5] | [6] | [8]

c1ccc(CN(CC2=NCCN2)c2ccccc2)cc1
inactive: [9] | [2] | [4] | [6] | [7] | [8]

CCCS(=O)c1ccc2nc(NC(=O)OC)[nH]c2c1 (configuration not stated)
inactive: [4] | [6] | [7] | [8]

CCc1cc2cc(OC)c(OC)cc2c(Cc2ccccc2)n1
inactive: [5] | [6] | [7] | [8]

O=C(C(Cl)Cl)N1CCOC12CCCCC2
inactive: [10] | [2] | [4] | [7]
active: [5] 34.4 µM

Cc1onc(-c2ccccc2)c1C(=O)Cl
inactive: [3] | [4] | [5] | [7] | [8]

O=C1Nc2ccc([N+](=O)[O-])cc2C1=O
inactive: [6] | [7] | [8]

CC1=NN(c2cc(Cl)c(S(=O)(=O)O)cc2Cl)C(=O)C1N=Nc1ccc(S(=O)(=O)O)cc1 (configuration not stated)
not listed: [1] | [9]
inactive: all other assays above

O=C(CCCl)NCc1ccccc1
inactive: [3] | [5] | [6] | [7]

COC(=O)c1ccc(OC)cc1
not listed: [1] | [2] | [10]
inactive: all other assays above

CC(=O)O[C@H]1CC[C@@]2(C)C(=CC[C@@H]3[C@@H]2CC[C@]2(C)C(C(C)=O)=CC[C@@H]32)C1
active: [5] 23.7 µM
inactive: [3] | [6] | [7] | [8]

O=Cc1ccc(O)c(O)c1O
inactive: [3] | [6]
active: [5] 23.7 µM

C=Cc1ccccc1
inactive: [9] | [2] | [5] | [6] | [7] | [8]

COC(=O)N[C@H](C(=O)N[C@@H](Cc1ccccc1)[C@@H](O)CN(Cc1ccc(-c2ccccn2)cc1)NC(=O)[C@@H](NC(=O)OC)C(C)(C)C)C(C)(C)C
inactive: [3] | [4] | [6] | [7]

COC(=O)/C=C(/C)N
inactive: [3] | [4] | [5] | [6] | [7]

Nc1ccc2ccccc2c1S(=O)(=O)O
active: [5] 12.4 µM
inactive: [4] | [6] | [7] | [8]
